The values below come from PubChem BioAssay AID1569 (National Center for Advancing Translational Sciences (NCATS), 2009).

Inconclusive results are not listed. Unmarked numbers belong to inactive results. Calls of active or inactive are those of the source. The call rests on the fitted dose curve; in most records, active means well fitted inhibition curve with a large enough effect; inconclusive means small, poorly fitted or top-dose-only effect, or effect the other way, or another doubt; inactive means no such curve, though single readings can be large or run the other way.
Potency means the concentration at half of the fitted maximal effect.

The nature of this assay: Confirmation Concentration-Response Assay for lipid storage modulators. Further: nearly all actives have a fitted effect of over 80% in size.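 On activity change, negative = inhibition: -100% = full block of lipid deposition by 20 µM Triacsin C.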 Particulars: Drosophila S3 cells, lipid droplet BODIPY/CellTracker ratio, 18-24 h; series mostly up to 46.1 µM; activity change, negative = inhibition: at the top concentration. The method in brief: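 Cells at 5,000/well received compound as a titration plus oleic acid (added as 400 uM solution) and were incubated 18–24 h at 24 °C. BODIPY 493/503 lipid signal and CellTracker Red cell count were read by 488-nm laser-scanning cytometry. Activity was normalised to 20 uM Triacsin C.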
`COc1ccc(CCn2ccc(O)c(Cc3ccc(Cl)cc3)c2=O)cc1OC`: the Potency is 0.315 µM (active).

Regarding `Cc1ccccc1C(=O)N1CCC(C(=O)Nc2ccc(S(=O)(=O)N3CCCCC3)cc2)CC1`, the “activity change, negative = inhibition” value is -14.9%. Still for that read-out and setting: to `O=C(Nc1ccc(N2CCOCC2)cc1N1CCOCC1)c1ccc(Br)cc1` belongs 0%; to `COc1ccc(CCNC(=O)COc2ccc(S(=O)(=O)NCC(C)C)cc2Cl)cc1OC`, -18%. Still for that read-out and setting: to `COc1ccc(CCNC(=O)CSc2nc3[nH]ncc3c(=O)n2-c2ccc(Cl)cc2Cl)cc1OC` belongs -19.3%. With `COc1ccc(CCNC(=O)CSc2nnc(-c3ccccc3)c3ccccc23)cc1OC`, the Potency is 4.45 µM (active). In the case of `COc1ccc(CCNC(=O)C(Sc2ccccn2)c2ccccc2)cc1OC` (stereo not given), the “activity change, negative = inhibition” value is 26.7%. `CCn1c(COc2ccc(Cl)cc2)nnc1SCC(=O)Nc1ccc2c(c1)OCCO2`: the Potency is 11.2 µM (active).

Turning to `COc1ccc(CCNC(=O)Cn2nnc(-c3ccc(N4CCOCC4)cc3)n2)cc1OC`, the Potency is 0.0445 µM (active). Still for that read-out and setting: to `COC(=O)c1ccccc1NC(=O)c1ccc(C#N)cc1` belongs 1.12 µM [activator] (active). In the case of `COc1ccc(NC(=O)NC2(C(=O)N3CCN4CCCC4C3)CCCCC2)cc1` (stereo not given), the “activity change, negative = inhibition” value is 10.5%. As to `Nc1cccc(-c2nc3cc(S(=O)(=O)c4ccc5oc(-c6cccc(N)c6)nc5c4)ccc3o2)c1`, the Potency is 6.28 µM (active). Still for that read-out and setting: to `Cc1cccc(OCc2nnc(SCC(=O)N3c4ccccc4CC3C)n2C)c1C` (stereo not given) belongs 6.28 µM (active). Take `CCOc1ccc(CCNC(=O)COC(=O)c2ccc(Cl)nc2)cc1OCC`: the “activity change, negative = inhibition” value is -20.7%. Consider `CC(C)OC(=O)c1cc2c(ccn2C)n1CC(=O)N(Cc1ccccc1)c1ccccc1`, for which the Potency was 1.77 µM (active).
